HepG2 tox = kills HepG2 cells in TGF-b inhibitor counter-screen; Potency, µM (series often up to 46.1 µM), usual class: cytotoxic; AID 588856; hit rate 0.76% among 410,000; HepG2 CAGA-GFP viability, ATP luminescence, 18 h
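HepG2 CAGA-GFP cells (1000/well, DMEM with 1% FBS) received compound, then TGF-beta at 500 pg/mL final, and were incubated 18 hours at 37 degrees C. Viability was read by CellTiter-Glo luminescence. Media-only wells were set as complete cell-killing and DMSO as no toxicity.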
TDP1 cell noCPT = qHTS for Inhibitors of human tyrosyl-DNA phosphodiesterase 1 (TDP1): qHTS in cells in absence of CPT | hit rate 15% among 420,000 | AID 686978, 2013 | Potency, µM (doses to about 46.2 µM), hits mostly inhibitors | DT40 Tdp1-/- hTDP1 cells, no CPT, ATP luminescence, 48 h; note: nearly all actives have a fitted effect of over 55% in size
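Growth of hTDP1-complemented DT40 Tdp1-knockout cells is measured by ATP luminescence after at least 48 hr compound exposure at 37 °C, with DMSO substituting for the 20 nM CPT used in the parallel screen.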
TDP1 cell CPT = DT40-hTDP1 cell growth loss with CPT | chicken DT40 Tdp1-/-;hTDP1 cells + 20 nM CPT, ATP luminescence, 48 h | Potency, µM (top dose mostly 46.2 µM), usual class: inhibitors | hit rate 12% among 420,000; note: nearly all actives have a fitted effect of over 55% in size
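Cell growth measured by CellTiter-Glo luminescence after a minimum 48 h, 37 C compound exposure with 20 nM CPT in Tdp1-knockout DT40 cells stably expressing hTDP1, seeded 400/well; qHTS titration format.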
HT1080 IDH1KD tx = kills HT-1080 cells with IDH1 knockdown; HT-1080 IDH1 knockdown viability, ATP luminescence, 48 h; hit rate 2% among 360,000; Potency, µM (top dose mostly 46.1 µM), most hits filed as cytotoxic; AID 686971
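In this qHTS, HT-1080 cells depleted of IDH1 are exposed for 48 h at 37 °C to compound titrations. Toxicity is scored from CellTiter-Glo luminescence, with DMSO as full viability and medium alone as none.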
HT1080NT lethal = kills 2HG-producing HT-1080-NT fibrosarcoma cells. Potency, µM (doses to about 46.1 µM), usual class: cytotoxic. hit rate 1.6% among 360,000. AID 686970. HT-1080-NT fibrosarcoma viability, CellTiter-Glo ATP luminescence, 48 h;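 note: NT is the 2HG producing partner of a matched IDH1 knockdown line; nearly all actives have a fitted effect of over 55% in size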
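Fibrosarcoma NT cells, 750 per well in 5% FBS RPMI, were exposed to compound for 48 hours. Viability: CellTiter-Glo luminescence.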
TGFb SMAD3 inh = TGF-b pathway inhibition. AID 588855. hit rate 1.2% among 410,000. Potency, µM (doses to about 46.1 µM), usual class: inhibitors. HepG2 CAGA-GFP TGF-b/SMAD3 reporter, GFP fluorescence, 18 h; TGF-beta stimulated, 500 pg/mL final; note: nearly all actives have a fitted effect of over 65% in size
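HEPG2 CAGA-GFP reporter cells (1000/well, DMEM with 1% FBS) received compounds, then recombinant TGF-beta at 500 pg/mL final for 18 hours at 37 degrees C. Per-cell GFP summed per well was normalised to unstimulated and stimulated DMSO controls before curve fitting.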
Hits are given with their value; 0 = inactive; ? = inconclusive; - = no result shown; [ ] = remark or other dose. Compounds with a hit are over-represented: about 17% of the library has one in this group of screens. Calls come from the whole dose curve; as a rule, active = well fitted curve in the direction sought with a large enough effect; inconclusive = small, poorly fitted or top-dose-only effect, or another doubt; inactive = no such curve, though single readings can be large; an effect the other way counts as inactive or inconclusive.

SMILES	HepG2 tox	TDP1 cell noCPT	TDP1 cell CPT	HT1080 IDH1KD tx	HT1080NT lethal	TGFb SMAD3 inh
COc1cccc(S(=O)(=O)N(C)C[C@H]2OCc3cnnn3CCCC(=O)N([C@H](C)CO)C[C@H]2C)c1	18µM	0	0	0	0	0
CC(=O)c1nnn(-c2nc(N)nc(N(c3ccccc3)c3ccccc3)n2)c1C	0	14.6µM	29.1µM	0	0	0
O=C(/C=C/c1ccco1)c1ccc(NC(=O)C23CC4CC(CC(C4)C2)C3)cc1	0	14.6µM	20.6µM	0	0	0
CCN1C(=O)c2ccccc2S(=O)c2ccc(C(=O)N3CCCCCC3)cc21 (configuration not stated)	0	?	?	0	0	0
CC(=O)N1CCc2c(sc3c2c(=O)n(Cc2ccccc2)c(=O)n3Cc2ccccc2F)C1	0	21µM	21µM	-	-	0
O=C(CSc1ccccn1)Nc1nonc1[N+](=O)[O-]	12.6µM	4.11µM	3.66µM	?	20.6µM	11.2µM
COc1ccc(NC(=O)COc2ccc(/C=N/NC(=O)c3cccnc3)cc2OC)cc1	0	23.1µM	18.4µM	0	0	0
CCOC(=O)c1[nH]c2c(c1Cc1ccccc1C)C(=O)CC(c1cc(OC)ccc1OC)C2 (configuration not stated)	0	?	?	-	-	0
COCCn1c(=O)c(-c2cccc(C#N)c2)nc2cnc(OCc3ccccc3)nc21	-	0	0	-	-	-
Cc1nn(Cc2ccccc2)c2c1C(c1ccc(Cl)cc1)C(C#N)=C(N)O2 (configuration not stated)	0	21µM	18µM	?	0	0
CC(=O)Oc1ccccc1/C=C/c1ccc2ccccc2[n+]1C	0	16µM	21µM	?	?	0
Cn1c(SCc2ccc(F)cc2)nc2ccc(C(=O)NCc3cccc(Cl)c3)cc21	0	?	16µM	-	-	0
COc1ccc(OCc2cc(/C=N\NC(=O)c3ccccc3)ccc2OC)cc1	0	5.17µM	4.61µM	9.2µM	6.51µM	0
CCN(c1ccccc1)S(=O)(=O)c1ccc(NC(=O)c2ccco2)cc1	0	?	?	0	0	0
O=C(Nc1ccc(Cl)c(Cl)c1)Nc1cc(S(=O)(=O)N2CCOCC2)ccc1N1CCCC1	0	18µM	?	?	0	?
O=C1C(c2ccc(F)cc2)N(CCc2ccccc2)C(=O)CN1C1CCCCC1 (configuration not stated)	0	?	?	-	-	0
Cc1c(C(=O)Nc2ccc(Br)cc2F)sc2ncnc(N(C)C3CCCCC3)c12	0	0	0	-	-	0
CC1(C)SCC2C(=O)N3C(CSC3(C)C)C(=O)N21 (configuration not stated)	0	0	0	0	0	0
CN(Cc1ccc(OC(F)F)cc1)C(=O)/C=C/c1ccc(S(=O)(=O)N2CCOCC2)cc1	0	?	18µM	0	0	0
O=c1cc(-c2ccccc2)c2cc(Cl)c3c(c2o1)CN(Cc1ccccc1)CO3	0	?	?	-	-	0
CCn1nc(C)c(CNC(=O)CCc2nnc(-c3ccc(C(C)=O)s3)o2)c1C	0	0	0	0	0	0
O=C1Nc2ccccc2C(=O)C1(Cl)Cc1ccccc1 (configuration not stated)	0	5.17µM	6.51µM	0[9.24 µM]	0	0
CC(C)(C)OC(=O)C[C@H]1C/C=C\C[C@H](CC(=O)N(CCO)Cc2ccccc2)C(=O)N[C@@H](Cc2ccccc2)COC1=O	0	?	16.4µM	0	0	0
CCCCSc1nnc([C@@H](NC(=O)OC(C)(C)C)C(C)C)o1	0	?	?	0	0	0
CC1CC(C)CN(S(=O)(=O)c2ccc(NC(=O)[C@@H]3CCCN3C(=O)c3cccs3)cc2)C1 (some centres not stated)	0	?	?	0	0	0
SMILES	HepG2 tox	TDP1 cell noCPT	TDP1 cell CPT	HT1080 IDH1KD tx	HT1080NT lethal	TGFb SMAD3 inh
Cn1c(=O)c(=O)n(C)c2cc(N3CCCC3)c(NS(=O)(=O)c3ccc(F)cc3)cc21	0	0	0	0	0	0
CCCCOc1ccc(-c2nnn(CC(=O)NCCc3c[nH]c4ccccc34)n2)cc1	0	?	0	0	0	?
CC(C)CN1CCC(=O)N([C@H](CSc2ccccc2)Cc2ccccc2)CC1	0	16.4µM	18.4µM	0	0	?
CC(C)C[C@H]1CN(CCCC[C@H]2CNC(=O)C(=O)N2CCc2ccc(O)cc2)C(=O)C(=O)N1CCC1CCCCC1	-	0	0	0	0	-
COc1ccc(NS(=O)(=O)c2cccc(C(=O)NNC(=O)c3ccc(NC(C)=O)cc3)c2)cc1	0	0	0	0	0	0
Cc1ccc(OCC(=O)Nc2cccc(S(=O)(=O)N3CCCCC3)c2)c([N+](=O)[O-])n1	0	?	?	0	0	0
CCN1CCN(S(=O)(=O)c2ccc(OC)c(NC(=O)c3ccccc3)c2)CC1	0	0	0	0	0	0
COc1ccc(CNC(=O)c2cccc(N3CCCS3(=O)=O)c2)cc1OC	0	7.3µM	10µM	-	-	0
Cc1c(/C(O)=C2/C(=O)C(=O)N(CCN3CCOCC3)C2c2ccccn2)cnn1-c1ccccc1 (configuration not stated)	0	0	0	0	0	0
CC(C)Nc1nc(NCCN2CCCC2)c2sc(-c3ccccc3)cc2n1	0	13µM	6.51µM	?	?	?
c1ccc(N2CCN(Cc3nnc(-c4ccc5c(c4)OCO5)o3)CC2)cc1	0	?	?	-	-	0
COc1cccc(S(=O)(=O)Nc2ccc(C(O)(C(F)(F)F)C(F)(F)F)cc2)c1	0	16.4µM	16.4µM	?	?	?
Clc1nccnc1N/N=C/c1ccc(Br)cc1	13µM	0	?	0	0	0
Cc1ccc(N2CCN(S(=O)(=O)c3c(C)[nH]c(=O)[nH]c3=O)CC2C)cc1 (configuration not stated)	0	0	0	-	-	0
CN(/N=C/c1cc(Cl)ccc1O)C1=NS(=O)(=O)c2ccccc21	0	18.4µM	16.4µM	0	0	0
O=C(c1ccc(Cl)c(S(=O)(=O)N2CCCCCC2)c1)N1CCN(c2ccccc2O)CC1	0	?	?	0	0	?
O=C(CC1CCCC1)NCCS(=O)(=O)N1CCN(c2ccccc2F)CC1	0	?	?	0	0	0
C=CCN(CC=C)Cc1cc(=O)oc2cc(OC)ccc12	0	?	?	0	0	0
CCC(=O)N1CCC2(CC1)Oc1ccc(Cl)cc1C(=O)C21CC(c2ccccc2)=NO1 (configuration not stated)	0	25.9µM	?	0	0	0
CC(=O)c1cccc(NC(=O)CCCN2C(=O)COc3ccc(C)cc32)c1	0	?	18µM	-	-	-
